Bioassay records from PubChem.
A selection: hits, their analogues and other compounds. The true share with any hit is near 4.8%.
Beta apoptosis = blocks beta cell apoptosis; INS-1E cytokine-induced death, ATP luminescence, 48 h; percent of positive-control rescue, neutral wells zero; protection from apoptosis, % (concentration not given with the values); 0.8% of 300,000 active; AID 435005;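 active = Every replicate reaches about 75%, or at least half do and their mean reaches it too, limit read from the data; inconclusive = At least half of replicates reach the limit but their mean does not; inactive = Under half of replicates reach the limit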;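 note: 0% = cytokine-treated negative control wells and 100% = positive control rescue; higher means more ATP so stronger rescue from cytokine killing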
Calb FLC = affects C. albicans growth with fluconazole. C. albicans CaCi-2 (fluconazole-resistant clinical isolate) + fluconazole, Alamar Blue growth, 48 h. growth inhibition, % (concentration not given with the values). 0.57% of 300,000 active. AID 1979;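 active = growth inhibition above about 58% in most replicates, limit read from the data, passing the limit was not always enough; inconclusive = exactly half the replicates above a set limit; inactive = most replicates below a set limit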;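 note: all wells also contain fluconazole at 8 µg/ml as a sub-toxic cotreatment; 0% = median of DMSO wells and 100% = median of geldanamycin control wells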
CSC inhib = cancer stem cell inhibition | cancer stem cell-like cells viability, luminescence | inhibition, % at 7.5 µM | 1.1% of 300,000 active; in the data active = inhibition above about 75%; inconclusive = no clear call, values can overlap the other calls; tested in HMLE shEcad cells
Mdm2-MdmX inh = inhibitors of human Mdm2/MdmX interaction | O15151+Q00987 | SaOS-2 split-luciferase Mdm2/MdmX complementation, luminescence | inhibition, % at 8 µM | 3% of 330,000 active | AID 485346;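 active = inhibition of at least 50% at 8 µM in the primary screen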
Target sequence (O15151 whole entry, looked up): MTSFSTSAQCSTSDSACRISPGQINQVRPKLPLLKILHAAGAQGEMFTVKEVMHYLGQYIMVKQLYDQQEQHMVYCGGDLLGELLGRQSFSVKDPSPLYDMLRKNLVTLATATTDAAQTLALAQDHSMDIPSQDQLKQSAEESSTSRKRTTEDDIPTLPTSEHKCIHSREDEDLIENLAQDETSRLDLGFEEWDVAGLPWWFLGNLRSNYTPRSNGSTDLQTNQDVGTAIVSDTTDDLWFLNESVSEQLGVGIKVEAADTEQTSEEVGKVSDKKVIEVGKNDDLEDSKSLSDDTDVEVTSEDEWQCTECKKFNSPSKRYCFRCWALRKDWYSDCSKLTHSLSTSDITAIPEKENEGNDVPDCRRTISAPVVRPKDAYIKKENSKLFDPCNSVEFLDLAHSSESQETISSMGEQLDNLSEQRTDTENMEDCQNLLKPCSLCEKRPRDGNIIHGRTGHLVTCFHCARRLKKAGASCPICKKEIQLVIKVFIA
Target sequence (Q00987 whole entry, looked up): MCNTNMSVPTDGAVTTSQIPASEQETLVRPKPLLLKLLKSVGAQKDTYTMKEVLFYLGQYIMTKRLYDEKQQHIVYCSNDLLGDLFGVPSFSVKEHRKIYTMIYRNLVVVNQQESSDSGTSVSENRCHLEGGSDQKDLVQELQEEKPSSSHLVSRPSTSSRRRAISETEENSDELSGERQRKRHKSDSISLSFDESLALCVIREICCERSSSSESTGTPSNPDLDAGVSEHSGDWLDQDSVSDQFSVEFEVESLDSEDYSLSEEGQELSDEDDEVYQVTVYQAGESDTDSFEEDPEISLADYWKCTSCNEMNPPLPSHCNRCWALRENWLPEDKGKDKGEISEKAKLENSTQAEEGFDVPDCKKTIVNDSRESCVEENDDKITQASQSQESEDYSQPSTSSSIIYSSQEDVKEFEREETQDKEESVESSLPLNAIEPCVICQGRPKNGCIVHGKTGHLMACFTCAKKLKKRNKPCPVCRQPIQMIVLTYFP
MPTP block = inhibitors of mitochondrial permeability transition pore | isolated mouse mitochondria, Ca2+ swelling absorbance, 30 min | inhibition, % at 10 µM | 1.4% of 360,000 active | AID 602449;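 active = inhibition of 50% or more, scaled per plate between neutral and stimulator controls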;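 note: 0% = DMSO wells given calcium and 100% = 1 mM EGTA wells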
Rh123 counter = membrane potential counter-screen of mitochondrial pore inhibitors; shares compounds with MPTP block; isolated mitochondria, Rhodamine 123 fluorescence; inhibition, % at 10 µM; 78% of 5,000 active; AID 624504; in the data active = inhibition above about 22%;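 note: 0% = DMSO vehicle and 100% = positive control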
* hit, by the source's call; ? = inconclusive; / = no result shown.

SMILES	Beta apoptosis	Calb FLC	CSC inhib	Mdm2-MdmX inh	MPTP block	Rh123 counter
N=c1sccn1CC(=O)Nc1cccc(S(=O)(=O)N2CCCCCC2)c1	12.4	-23.3	0.7	7.7	1.2	/
c1ccc(CCNc2ccnc3cc4ccccc4cc23)cc1	/	64.9	/	/	100.7*	105.9*
Cc1cccc(C)c1NC(=O)CN(C1CCCCC1)S(C)(=O)=O	-4.2	-4.1	0.7	13.9	0.2	/
O=C(Nc1ccc(OC(F)(F)F)cc1)Oc1ccccc1N1CCCCC1	-2.7	-2.0	24.7	2.8	82.5*	88.8*
O=C(NCCCNc1ccc(C(F)(F)F)cc1[N+](=O)[O-])c1ccc(Cl)cc1	-3.7	-6.5	30.5	21.3	57.9*	73.9*
Clc1ccc(N/N=C/c2ccncc2)cc1Cl	/	?	/	-61.6	69.9*	56.1*
COc1ccc(CCNC(=O)c2ccc(Br)o2)cc1Br	/	/	/	/	0.4	/
COCCN1C[C@@H](CO)O[C@@H](n2cnc3c(NC4CCC4)ncnc32)C1	/	/	/	/	0.6	/
O=C(COC(=O)c1nn(CCO)c(=O)c2ccccc12)Nc1ccc(Cl)c(Cl)c1	-3.4	/	-5.2	23.6	2.4	/
COc1cc(/C=N/NC(=O)c2ccccc2O)ccc1OC(=O)CC1SC(=O)NC1=O (stereo not given)	4.0	-0.1	-8.9	18.0	1.6	/
CC(=O)Nc1ccc(NC(=O)COC(=O)c2c(C)nn(-c3ccccc3)c2C)cc1	1.6	51.3	-32.5	-7.6	-1.7	/
O=C(Nc1cccc2c1[nH]c1ccccc12)C(F)(F)F	4.4	8.9	27.9	17.7	98.6*	86.6*
C[C@H](CO)N1C[C@H](C)[C@@H](CN(C)S(=O)(=O)c2cccs2)Oc2c(NC(=O)Nc3ccccc3)cccc2C1=O	-2.7	/	0.3	22.6	2.3	/
CCN(C(=O)CSC1=Nc2ccccc2C2CC=NN12)C1CCS(=O)(=O)C1 (stereo not given)	-0.4	1.6	-3.2	11.4	0.3	/
O=C(Nc1ccc([N+](=O)[O-])cc1)Nc1ccc2[nH]c(=O)[nH]c2c1	3.7	-2.5	4.8	-0.6	81.7*	71.1*
Cc1nc2ccccc2n1C1CC(=O)N(Cc2ccccc2)C1=O (stereo not given)	1.0	-5.9	-4.8	15.3	64.8*	57.7*
O=C(/C=C/c1cn(-c2ccccc2)nc1-c1cccnc1)N1CCCC1	/	48.8	/	/	-0.1	/
O=S(=O)(c1ccccc1F)N1CCc2ccccc2C1	-7.0	6.1	12.0	12.0	0.1	/
Cc1onc(-c2ccccc2)c1C(=O)NC(=S)NNC(=O)c1ccccc1O	84.6*	23.5	9.4	29.5	95.4*	11.5
Cc1ccc(NC(=S)Nc2ccc(C(C)C)cc2)cc1S(=O)(=O)N1CCCCCC1	27.3	-1.6	75.3*	0.3	103.0*	77.9*
CCSc1nc2sc3c(c2c(=O)n1C1CCCCC1)CCN(C)C3	/	/	/	/	50.1*	29.8*
COC(=O)c1cc2ccccc2c([N+](=O)[O-])c1O	/	/	/	/	-0.4	/
CN(C(=S)Nc1ccc(F)cc1)C(c1ccccc1)c1ccccc1	-6.2	-2.5	2.8	14.9	2.7	/
CC(C)OCCCN(C)C1CCN(S(=O)(=O)c2csc(C(N)=O)c2)CC1	-4.7	-3.3	2.9	12.3	-1.6	/
Cc1nc2ccccn2c(=O)c1CCN1CCC(C(=O)c2ccc(F)cc2)CC1	-4.6	-6.4	7.0	-1.5	-3.6	/
SMILES	Beta apoptosis	Calb FLC	CSC inhib	Mdm2-MdmX inh	MPTP block	Rh123 counter
Oc1ccc2ccccc2c1-c1sc(Nc2ccccc2)n[n+]1-c1ccc(F)cc1	-7.3	5.8	5.6	-27.4	3.3	/
CC(C)Nc1nc(Nc2ccccc2Cl)c2sccc2n1	/	/	/	/	0.5	/
CC(C)(C)c1ccc(N/N=C(\C#N)S(=O)(=O)C(C)(C)C)cc1	27.3	-0.7	1.0	25.8	86.3*	86.4*
CCN(C1CCCCC1)S(=O)(=O)c1ccc(S(=O)(=O)NCc2ccncc2)cc1	102.6*	-9.3	17.3	23.4	98.2*	92.5*
CCCCc1c(-c2ccccc2OC)ncn1CCc1ccccc1OC	/	/	/	/	80.5*	114.6*
CC(C)C(C)NC(=O)COc1ccc(Sc2ccc(OCC(=O)NC(C)C(C)C)cc2)cc1 (stereo not given)	6.6	7.9	2.1	34.9	78.9*	89.1*
C/C(=N/NC(=O)c1cc2ccccc2cc1O)C1C(=O)c2ccccc2C1=O	6.0	-0.6	48.3	-3.0	85.9*	17.4
COc1ccc(Cl)cc1NC(=S)N(CCCN1CCOCC1)Cc1cn(C)c2ccccc12	-1.3	7.5	8.1	26.2	0.4	/
